# This is part of a sample that, as a whole, favours compounds with a hit. Of some 83,000 tested, about 20% had one in any assay.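 Treatment: one concentration, 48 hours, 96-well format. Scoring: percent growth, with anything below 10 considered active.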 Active and inactive are the calls of the source.
# System: KM12 colon
# Assay: NCI-60 one-dose screen, 48 h (100 = growth as untreated, 0 = no growth, -100 = all killed)
# Conditions: 10 µM
row,SMILES,growth
1,COc1ccc(-c2cc(-c3cc(C(=O)c4ccc(Br)cc4)n4ccc(C)cc34)nc(N)c2C#N)cc1,82.1% (inactive)
2,CC1(C)[C@@H](NCO)CC[C@]2(C)[C@H]3C(=O)C=C4[C@@H]5C[C@](C)(CO)CC[C@]5(C)CC[C@@]4(C)[C@]3(C)CC[C@@H]12,65.7% (inactive)
3,CO[C@@H]1CSS[C@H]1Cn1nc(-c2ccc(Oc3ccccc3)cc2)c2c(N)ncnc21,60% (inactive)
4,CC(=O)Nc1ccc(-c2cn(-c3cccc(C(=O)Nc4ccc(F)c(C(F)(F)F)c4)c3)nn2)cn1,28.4% (inactive)
5,CC1(c2ccccc2)NC(=O)N(CC(=O)Nc2ccc(C(=O)/C=C/c3ccccc3)cc2)C1=O (stereo not drawn),-73% (active)
6,CN(C(=O)c1ccc(C(C)(C)C)cc1)c1sc2c(c1C#N)CCC(=O)C2,-6.74% (active)
7,Nc1nc(-c2ccccc2)cs1,43.1% (inactive)
8,CN1C(=O)N(C)C2SC(N/N=C/c3cccs3)=NC21 (stereo not drawn),16.1% (inactive)
9,O=C(CSc1nnc(-c2c[nH]c3ccccc23)n1-c1ccccc1)c1ccccc1,69.5% (inactive)
10,Nc1nc2c(F)c(F)c(F)c(F)c2s1,99.9% (inactive)
11,CC1=C(c2cc(-c3ccc(Cl)cc3)c(C#N)c(N)n2)C(c2ccccc2)NC(=S)N1 (stereo not drawn),49.5% (inactive)
12,Cc1noc2c(Cc3ccc([N+](=O)[O-])cc3)nn(CC(=O)N/N=C/c3ccc(Cl)cc3)c(=O)c12,69.7% (inactive)
13,CN1CCN(Cc2ccc(C(=O)Nc3cccc(Nc4ccc5cc(O)ccc5n4)c3)cc2C(F)(F)F)CC1,-48% (active)

# — PubChem BioAssay (NCI)
